Laboratory results reported in PubChem BioAssay AID1619 (SRMLSC, 2009).
The whole screen tested about 220,000 compounds, of which about 830 (0.38%) were called active.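 The calls were made as follows: active = compound inhibiting the enzyme by more than half at any dose during confirmatory dose-response retesting; inconclusive = strong single-dose inhibitors picked by rank but not retested; inactive = the rest.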 A selection follows. Measured potencies and affinities stand elsewhere.

Biological target: Leucine aminopeptidase (Plasmodium falciparum (isolate 3D7)) (UniProt Q8IL11)
Sequence (Q8IL11 whole entry, looked up): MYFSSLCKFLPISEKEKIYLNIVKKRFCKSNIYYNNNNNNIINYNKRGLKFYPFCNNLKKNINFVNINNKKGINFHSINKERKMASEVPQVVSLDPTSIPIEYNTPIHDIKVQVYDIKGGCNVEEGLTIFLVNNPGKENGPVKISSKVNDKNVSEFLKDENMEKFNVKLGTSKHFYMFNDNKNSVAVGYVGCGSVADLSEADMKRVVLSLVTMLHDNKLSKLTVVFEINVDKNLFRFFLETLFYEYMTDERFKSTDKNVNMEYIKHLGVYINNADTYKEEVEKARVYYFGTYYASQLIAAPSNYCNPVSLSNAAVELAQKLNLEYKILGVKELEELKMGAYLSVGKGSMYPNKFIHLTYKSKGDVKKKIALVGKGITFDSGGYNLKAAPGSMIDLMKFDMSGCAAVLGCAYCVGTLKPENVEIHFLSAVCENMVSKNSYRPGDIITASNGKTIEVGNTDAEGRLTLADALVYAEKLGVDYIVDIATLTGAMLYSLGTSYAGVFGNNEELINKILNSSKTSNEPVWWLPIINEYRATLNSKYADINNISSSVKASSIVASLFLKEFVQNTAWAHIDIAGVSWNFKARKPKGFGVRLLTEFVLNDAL
Assay: P. falciparum M17LAP inhibitors, primary screen, biochemical, fluorogenic H-Leu-NHMec substrate, 1536-well (AID 1619);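 also: plate controls were full reaction with DMSO carrier for no effect and no enzyme background for full effect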
Details: recombinant M17LAP, H-Leu-NHMec fluorogenic kinetic assay; at 30 µM; hits give high values

inhibition, inactive:
O=C(NC(Cc1ccccc1)C(=O)NC1CC1)OCc1ccccc1 (stereo unspecified) 9.99%
CCCOc1ccc(OCCSc2nnc(N)s2)cc1 -4.02%
Cc1cc(C)c(/C=N/NC(=O)c2nnn(-c3nonc3N)c2COc2ccc(F)cc2)c(C)c1 11.6%
CC(=O)Nc1nc(COc2ccccc2)cs1 -12.2%
O=[N+]([O-])c1ccc(N2CCN(S(=O)(=O)c3ccccc3)CC2)cc1NCCN1CCOCC1 -0.09%
CCOC(=O)c1cc(NC(=O)c2cccnc2)ccc1N1CCOCC1 -6.5%
Cc1ccnc(SCC(=O)N2CCCc3ccccc32)n1 -6.82%
O=S(=O)(Nc1cccc2c1CCCC2)c1cccc(C(F)(F)F)c1 -8.32%
COc1ccc([N+](=O)[O-])cc1NC(=O)Cc1ccc(Cl)cc1 8.59%
COc1cc([N+](=O)[O-])ccc1NC(=O)Cc1ccc(C)cc1 -2.2%
Cc1cccc(NC(=O)CSc2nnc(-c3ccco3)o2)c1C 0.69%
Cc1ccc(NC(=O)CSc2nnc(-c3ccco3)c(-c3ccco3)n2)cc1 53.2%
Cc1ccccc1NC(=O)CSc1nnc(-c2ccco2)c(-c2ccco2)n1 42.7%
CC(=O)c1ccc(NC(=O)CSc2nnc(-c3ccco3)c(-c3ccco3)n2)cc1 22.5%
CC1CN(Cc2nnc(-c3ccccc3)o2)CC(C)O1 (stereo unspecified) 3.22%
Cc1c(NC(=O)CN2C(=O)c3cccc4cccc2c34)c(=O)n(-c2ccccc2)n1C 29.2%
COc1cccc(CNC(=O)C2CCC(CNc3c(N4CCC(C)CC4)c(=O)c3=O)CC2)c1 (stereo unspecified) -8.13%
O=C(CCc1ccccc1)NNC(=S)Nc1ccc(F)cc1 5.08%
CC(C)(C)Sc1ccc(/C=N/O)cc1[N+](=O)[O-] -1.67%
CC(C)CSC1=NSC2=NC(=O)/C(=C\c3cccs3)C(=N)N12 9.74%
N=C1/C(=C/c2cccs2)C(=O)N=C2SN=C(SCc3ccccc3)N12 14.2%
O=C(CN1CCc2ccccc2C1)N1CCN(S(=O)(=O)c2ccccc2)CC1 7.42%
CCOc1ccc2nc(NC(=O)C(NS(=O)(=O)c3cccc4nsnc34)C(C)C)sc2c1 (stereo unspecified) -8.83%
CC1(C)Cc2sc3c(=O)[nH]c(=S)[nH]c3c2CO1 6.75%
CCCSc1nc2c3c(sc2c(=O)[nH]1)CC(C)(CC)OC3 (stereo unspecified) -0.94%
COC(=O)c1c(NC(=O)/C=C/C(=O)O)sc(C)c1-c1ccc(C)cc1 14.7%
CCOC(=O)c1c(NC(=O)/C=C/C(=O)O)sc(C)c1-c1ccc(C)c(C)c1 8.96%
COCCNc1nc2nonc2nc1N1C[C@H]2CC[C@H]1C2 8.08%
COc1ccc(N2CCN(CCCNC(=O)C3(S(=O)(=O)c4ccc(Cl)cc4)CC3)CC2)cc1 16%
COc1cc(NC(=O)CN2CCN(Cc3ccc4c(c3)OCO4)CC2)cc(OC)c1 19.9%
O=C(NNC(=O)C1CC=CCC1C(=O)O)c1ccc(Cl)cc1 (stereo unspecified) 7.35%
O=C(Nc1ccc2c(c1)CCC2)C1CCCO1 (stereo unspecified) 6.84%
Cc1ccc(NC(=O)C2CCCCC2C(=O)O)cc1C (stereo unspecified) 16.6%
Cc1ccc(NC(=O)C2CCCCC2C(=O)O)cc1Cl (stereo unspecified) 77.4%
O=C(O)C1CCCCC1C(=O)Nc1ccc(Cl)cc1 (stereo unspecified) 54.6%
Cc1onc(-c2ccccc2Cl)c1C(=O)Nc1ccccc1C(=O)NC(C)C 9.44%
COc1cc(C(=O)NC(C)c2cnn(-c3ccccc3C)c2C)cc(OC)c1OC (stereo unspecified) 5.89%
COC(=O)c1c(NC(=O)CSc2ncnc3[nH]ncc23)sc2c1CCC2 33%
CN(C)S(=O)(=O)c1cccc(CSc2cccc[n+]2[O-])c1 -1.76%
Cc1ccc2cc(CCNC(=O)C(=O)c3c[nH]c4ccccc34)c(=O)[nH]c2c1 -4.94%
COC(=O)c1cc(Cl)c(NC(=O)c2cc3ccccc3o2)cc1OC -2.34%
O=C(c1ccc(Br)cc1)c1cc(-c2ccccn2)c(N2CCOCC2)s1 5.58%
Cc1csc2c(SCC(=O)NNS(=O)(=O)c3cccc(C(F)(F)F)c3)ncnc12 -12.4%
CC1(OC(=O)C2CCCC2)C(=O)C=C2C=C(c3ccsc3)N(c3ccccc3)C=C2C1=O (stereo unspecified) -5.77%
O=C(OCCN1C(=O)c2ccccc2C1=O)c1ccco1 15.3%
Cc1ccc(NC(=O)Nc2ccc(C(=O)N3CCOCC3)cc2)cc1 41%
COc1ccc(NC(=O)Nc2ccc(C(=O)N3CCOCC3)cc2)c(OC)c1 -5.93%
CCN1CCN(Cc2ccc(NC(=O)Nc3ccccc3OC)cc2)CC1 -5.76%
CCN1CCN(Cc2ccc(NC(=O)Nc3ccccc3)cc2)CC1 50.7%
CC(=O)Nc1cccc(C(=O)/C=C/c2ccco2)c1 17.6%
O=C(O)c1ccccc1/C=N/N1CCN(C2c3ccccc3-c3ccccc32)CC1 -1.62%
Brc1ccc(C2=Nn3c(nnc3-c3n[nH]c4c3CCC4)SC2)cc1 6.03%
CCn1c(O)c(N=N)c2ccccc21 12.4%
O=C(N/N=C/c1coc2ccccc2c1=O)c1ccccc1 11.9%
O=C(N/N=C/c1coc2ccccc2c1=O)c1cc(O)cc(O)c1 29.1%
Cc1c(C(=O)N2CCCC2)sc(NC(=O)c2cccc(Cl)c2)c1C#N 18.9%
O=C(CSc1ccccc1C(=O)O)NCc1ccco1 16.5%
O=C(CSc1ncccn1)NCc1ccc(F)cc1 2.25%
Cc1ccc(SCC(=O)NCCC2=CCCCC2)cc1 -5.26%
O=C(COC(=O)c1cccnc1Cl)NCCC1=CCCCC1 3.53%
O=C(CSc1ccccc1C(=O)O)NCc1ccccc1 17.3%
O=C(COC(=O)c1cccnc1SCC(=O)NCc1ccccc1)NCc1ccccc1 5.78%
Cc1cccc2cc(C(c3nnnn3Cc3ccccc3)N3CCN(c4ccccc4)CC3)c(=O)[nH]c12 (stereo unspecified) 2.86%
COc1ccc(N2C(=O)CC(SCCc3nc4ccccc4[nH]3)C2=O)cc1 (stereo unspecified) 5.58%
CC1=C(C(=O)NCc2ccccc2)C(c2cccs2)n2ncnc2N1 (stereo unspecified) -3.95%
O=C(NNC(=S)Nc1ccccc1)Nc1ccccc1 9.53%
N#C/C(=C\c1ccc(N2CCOCC2)o1)C(=O)Nc1ccc(O)cc1 43.7%
N#C/C(=C\c1ccc(N2CCOCC2)o1)C(=O)NCC1CCCO1 (stereo unspecified) 51%
N#C/C(=C/c1ccc(N2CCOCC2)o1)C(=O)Nc1ccccc1 11.7%
N#C/C(=C\c1ccc(N2CCOCC2)o1)C(=O)NCCc1ccccc1 10.1%
COCCNC(=O)/C(C#N)=C/c1ccc(C)o1 23.4%
N#C/C(=C\c1ccc(N2CCOCC2)o1)C(=O)NC1CCCCC1 48.6%
CCN1CCN(Cc2ccc(NC(=O)c3cc(NC(=O)C4=NN(c5ccccc5)C(=O)C4)cc(OC)c3)cc2C(F)(F)F)CC1 6.5%
CCn1c(SCC(=O)OCc2ccccc2)nnc1-c1ccco1 4.57%
CCOC(=O)COc1ccccc1/C=C1/NC(=O)NC1=O -4.69%
CCOC(=O)c1c(C)[nH]c(C(=O)OCC(=O)Nc2ccc(OCC)cc2)c1C -8.26%
COc1ccc(C(C)C)cc1S(=O)(=O)n1ccnc1C -18.1%
COC1=Cc2c(ccc3ccc(=O)oc23)OC1(C)C -5.99%
CCC(Sc1nc(-c2ccccc2)cc(=O)[nH]1)C(=O)O (stereo unspecified) 10%
CC(Sc1nc(-c2ccccc2)cc(=O)[nH]1)C(=O)O (stereo unspecified) 22.4%
COc1cccc(CNC(=O)CN2C(=O)CSc3ccc(S(=O)(=O)N4CCCC4)cc32)c1 1.2%
COc1ccc(C(=O)NCC(=O)OCC(=O)Nc2c(C)n(C)n(-c3ccccc3)c2=O)cc1 5.29%
c1ccc(COc2ccccc2CNc2nn[nH]n2)cc1 6.74%
COc1ccc(CNc2nn[nH]n2)cc1OC 26.5%
COc1ccc(/C=N/NC(=S)N[C@H]2CC3CCC2C3)cc1 (stereo partly specified) 3.46%
COc1ccc(C(=O)Nc2nc3cc(OC)c(OC)cc3c(=O)[nH]2)cc1 0.22%
CC1CCC2(CC1)NC(=O)N(CC(=O)N1CCN(S(=O)(=O)c3ccccc3)CC1)C2=O (stereo unspecified) 5.42%
CS(=O)(=O)CCC(C(=O)N1CCOCC1)N1C(=O)c2cc(Cl)c(Cl)cc2C1=O (stereo unspecified) 6.46%
Cc1cccc(Nc2ncnc3ccccc23)c1 19.2%
COc1cccc(Nc2ncnc3c2cnn3C)c1 16.4%
Cc1cccc(Nc2ncnc3ccc(Br)cc23)c1 5.43%
COc1cccc(Nc2ncnc3ccccc23)c1 13.6%
CCN1C(=O)/C(=C\c2nc3ccccc3c(=O)n2-c2ccccc2)c2ccccc21 -3.98%
CCOC(=O)c1cnc2c(C)c(Cl)ccc2c1Nc1ccc(S(=O)(=O)Nc2ncccn2)cc1 -6.24%
CC(=O)NC(O)C(=O)c1ccco1 (stereo unspecified) 3.51%
C=CCn1c(SCC(=O)Nc2c(C)cccc2C)nnc1-c1ccncc1 -1.77%
